Laboratory results as given in the supplement of paper PMC10121225.
Structures can show the parent of a compound that is named as a salt.

The compounds below were run on hN + hpA co-culture (H1 iNGN2 human neurons + human primary astrocytes) (assay: presynaptic density (SYNAPSIN1 puncta per MAP2 neurite area), Z-score vs DMSO controls; higher = more presynaptic puncta (synapse-promoting)). Settings: 3 µM; 72 h.
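Note: immunostained co-cultures imaged by high-content microscopy, Z-score per plate against mean and SD of 0.1% DMSO wells, compounds added on differentiation day 18, analysed day 21.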

Structure (SMILES) | presynaptic density (Z-score)
Cc1[nH]c2ccccc2c1CCNCc1ccc(/C=C/C(=O)NO)cc1 [Panobinostat (LBH589)] | 4.81
CC1(COc2ccc3c(c2)ncn3-c2ccc3cccc(N4CCC(N)CC4)c3n2)COC1 | -0.296
Cc1cn([C@H]2C=C[C@@H](CO)O2)c(=O)[nH]c1=O [Stavudine (d4T)] | 0.723
CCc1c2c(nc3ccc(OC(=O)N4CCC(N5CCCCC5)CC4)cc13)-c1cc3c(c(=O)n1C2)COC(=O)[C@]3(O)CC [Irinotecan] | -0.725
COc1cccc2c1C(=O)c1c(O)c3c(c(O)c1C2=O)C[C@@](O)(C(C)=O)C[C@@H]3O[C@H]1C[C@H](N)[C@H](O)[C@H](C)O1 [Daunorubicin HCl] | 0.0215
O=S(=O)(NCCNCC=Cc1ccc(Br)cc1)c1cccc2cnccc12 | -0.0684
Cc1ccc(C(=O)N(CCCN)[C@@H](c2nc3cc(Cl)ccc3c(=O)n2Cc2ccccc2)C(C)C)cc1 | -0.26
COc1ccccc1Oc1c(NS(=O)(=O)c2ccc(C(C)(C)C)cc2)nc(-c2ncccn2)nc1OCCO [Bosentan Hydrate] | 0.531
O=C(O)Cn1nnc(-c2cc(N3CCC(Oc4cc(F)ccc4Br)CC3)no2)n1 | -0.606
NC1(c2ccc(-c3nc4ccn5c(=O)[nH]nc5c4cc3-c3ccccc3)cc2)CCC1 | -1.01
COc1cc2c(Nc3ccc(NC(=O)c4ccccc4)cc3)ncnc2cc1OCCCN1CCOCC1 | -1.71
O=C(O)c1ccc(Nc2ncc3c(n2)-c2ccc(Cl)cc2C(c2c(F)cccc2F)=NC3)cc1 | -0.286
CC(=O)OCC(=O)NCCCOc1cccc(CN2CCCCC2)c1 | -0.62
O=C1NC(=O)C(c2ccccc2[N+](=O)[O-])=C1Nc1ccc(O)c(Cl)c1 | -0.662
Cc1ccc(-c2cc(C(F)(F)F)nn2-c2ccc(S(N)(=O)=O)cc2)cc1 | -0.625
Nc1nc(CC(=O)Nc2ccc(CCNC[C@H](O)c3ccccc3)cc2)cs1 [Mirabegron] | -0.111
Cc1ccc(NC(=O)C2(c3ccc4c(c3)OC(F)(F)O4)CC2)nc1-c1cccc(C(=O)O)c1 [VX-809 (Lumacaftor)] | -0.6
C[C@@H](c1ncncc1F)[C@](O)(Cn1cncn1)c1ccc(F)cc1F | 0.265
CCN1CCCC1CNC(=O)c1cc(S(N)(=O)=O)ccc1OC (single isomer, unassigned; (-)) [(-)-Sulpiride] | -1.09

Structure (SMILES) | presynaptic density (Z-score)
CCCN[C@H]1CCc2nc(N)sc2C1 [Pramipexole] | 0.794
NC1(Cc2ccc(Cl)cc2)CCN(c2ncnc3[nH]ccc23)CC1 | -0.622
C[C@]12C=CC(=O)N[C@@H]1CC[C@@H]1[C@@H]2CC[C@]2(C)[C@@H](C(=O)Nc3cc(C(F)(F)F)ccc3C(F)(F)F)CC[C@@H]12 [Dutasteride] | -1.23
Nc1nc(OCc2cc(Br)cs2)c2[nH]cnc2n1 [Lomeguatrib] | -0.621
CCOC(=O)C1=C(C)NC(C)=C(C(=O)OC)C1c1cccc(Cl)c1Cl (stereo not drawn) [Felodipine] | -1.18
COc1ccc([C@]2(C#N)CC[C@@H](C(=O)O)CC2)cc1OC1CCCC1 [Cilomilast] | -0.137
Cc1cc(Nc2cc(CN3CCOCC3)c3nc(C)c(Cc4ccc(Cl)cc4F)n3n2)n[nH]1 | -1.8
O=C(NC(Cc1cc(=O)[nH]c2ccccc12)C(=O)O)c1ccc(Cl)cc1 (stereo not drawn) | -0.611
Cc1ccccc1C(=O)Nc1ccc(C(=O)N2CCCC(O)c3cc(Cl)ccc32)c(C)c1 (stereo not drawn) [Tolvaptan] | 0.77
CCN(c1cc(-c2ccc(CN3CCOCC3)cc2)cc(C(=O)NCc2c(C)cc(C)[nH]c2=O)c1C)C1CCOCC1 | -0.342
COc1ccc(COc2ccc(Cc3cnc(N)nc3N)cc2OC)cc1 | -0.788
Cc1nn(-c2ccccc2)c(C)c1C=NN1CCN(Cc2ccccc2)CC1 | -0.2
Cc1c(C(=O)NN2CCCCC2)nn(-c2ccc(Cl)cc2Cl)c1-c1ccc(Cl)cc1 [Rimonabant] | -0.594
COc1ccc2c(c1)c(C1=C(c3c[nH]c4ccccc34)C(=O)NC1=O)cn2CCCN(C)C | -0.96
CN1CCC(CNc2ccc3ncc(-c4cccc(OC(F)(F)F)c4)n3n2)CC1 | -2.44
Oc1ccc2ccccc2c1SSc1c(O)ccc2ccccc12 [1-1-Dithiodi-2-naphthtol] | -0.787
Cc1c(-c2ccc(O)cc2)n(Cc2ccc(OCCN3CCCCCC3)cc2)c2ccc(O)cc12 [Bazedoxifene HCl] | -0.982
CCc1cc(Nc2nccc(-c3c(-c4ccc(OC)c(C(=O)Nc5c(F)cccc5F)c4)nc4ccccn34)n2)c(OC)cc1N1CCC(N2CCN(S(C)(=O)=O)CC2)CC1 | 0.31
OC(CC1c2ccccc2-c2cncn21)C1CCCCC1 (stereo not drawn) | 0.156
